Shown are actives, neighbours in structure and some others; about 3.4% of the full set was active somewhere.
HSF1 inhib: HSF1 inhibition | actives 0.77% (n = 300,000) | activity change, negative = inhibition, % at 7.5 µM (by protocol) | NIH3T3-HGL HSE-luciferase, MG132-induced, luminescence 8 h; active compounds read low;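 active = more than half of replicate wells show activity change below -50%, luminescence cut by over half; inconclusive = some wells, but at most half, below -50%; inactive = no replicate well below -50%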;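 note: luciferase reports HSF-1 transcriptional activity via heat shock element; 0% = median of DMSO wells and -100% = zero luminescence signal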
HSP90 inh: inhibitors of HSP90 luciferase refolding in rabbit reticulocyte lysate. luciferase refolding luminescence, 3 h. inhibition, % at 5.6 µM. actives 0.91% (n = 290,000);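 active = inhibition above the screen-wide mean plus 3 SD, computed separately per campaign, cut at about 16% in these data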;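 note: 0% = DMSO wells and 100% = 60 µM geldanamycin wells; inhibitors lower the luminescence because luciferase stays unfolded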
SMARCA2 act: increases SMARCA2 function in MMTV reporter cells; MG213 cells, MMTV-luciferase reporter, dexamethasone, overnight; activation, % at 9.1 µM; actives 1% (n = 370,000); in the data active = activation above about 7.8%;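 note: 0% = vehicle wells and 100% = reference activator wells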
PG9 Ab binder: small molecules binding HIV-1 gp120 antibody PG9; TR-FRET gp120-PG9 antibody binding; inhibition, % at 6.7 µM; actives 0.43% (n = 360,000); AID 624416; in the data active = inhibition above about 8.5%
AI-2 QS mod: Vibrio harveyi AI-2 quorum sensing modulation; Vibrio harveyi JMH597 AI-2 luminescence/OD600 ratio, 9 h; active compounds read low; strain lacks LuxN and CqsS sensors; 0 = neutral-control median; activity change, % at 7.5 µM; actives 0.4% (n = 300,000); in the data active = activity change below about -75%, passing the limit was not always enough; inconclusive = no clear call, values can overlap the other calls;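 note: luminescence divided by OD600 gain over 9 h not by final OD600 alone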
FXN GAA850 act: activators of GAA850 frataxin (FXN) promoter; actives 0.56% (n = 360,000); activation, % at 6 µM; HEK293 lucGAA850 FXN promoter luciferase reporter, 24 h; percent of 10 µM SAHA response;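 active = activation above the average of all compounds screened plus 3 SD, cutoff fixed separately per campaign, cut at about 7.5% in these data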;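 note: 0% = DMSO wells and 100% = 10 µM SAHA wells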
JMH597 growth rt: retest: inhibitors of Vibrio harveyi JMH597 growth; shares compounds with AI-2 QS mod; OD600 absorbance, 9 h; lacks LuxN and CqsS sensors; growth inhibition, % at 7.5 µM; actives 1% (n = 750); AID 2726;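 active = every replicate shows growth inhibition above 50%; inconclusive = at least half, but not all, replicates pass that cutoff; inactive = fewer than half of replicates pass it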
BB721 lum counter: retest counter-screen: lowers luminescence of constitutive-QS Vibrio harveyi BB721; 9 h; inhibition, % at 7.5 µM; actives 95% (n = 750); shares compounds with AI-2 QS mod;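 active = inhibition above about 80% in every replicate, not just on average, limit read from the data; inconclusive = at least half of replicates past the limit, but not all; inactive = fewer than half of replicates past the limit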
BB721 growth: retest: inhibitors of Vibrio harveyi BB721 growth; shares compounds with AI-2 QS mod; OD600 absorbance, 9 h; growth inhibition, % at 7.5 µM; actives 3% (n = 750);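 active = every replicate shows growth inhibition above 50%; inconclusive = at least half but not all replicates above 50% inhibition; inactive = under half of replicates above 50% inhibition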
AI-2 QS JMH597: Vibrio harveyi AI-2 signaling luminescence modulation – JMH597 strain, confirmation; shares compounds with AI-2 QS mod; Vibrio harveyi JMH597 AI-2 quorum sensing luminescence, 9 h; luxN and CqsS knockout, AI-2 only; inhibition, % at 7.5 µM; actives 97% (n = 750);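 active = every replicate shows more than 75% inhibition of signal versus neutral control wells; inconclusive = half to three quarters of replicates exceed 75% inhibition; inactive = fewer than half of replicates exceed 75% inhibition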
Starred values were filed as active, the others as inactive; ? = inconclusive; · = no result shown.

SMILES	HSF1 inhib	HSP90 inh	SMARCA2 act	PG9 Ab binder	AI-2 QS mod	FXN GAA850 act	JMH597 growth rt	BB721 lum counter	BB721 growth	AI-2 QS JMH597
CC(C)[C@@H]1CC[C@@H](C)C[C@H]1O	·	·	-3	-2	·	-2	·	·	·	·
COC(=O)[C@]12C[C@H](CC(=O)N3CCN(C(=O)C4CC4)CC3)C(=O)N(Cc3ccc4c(c3)OCO4)C1=C[C@H](C(C)C)O[C@@H]2C1CC1	·	·	-1	·	·	·	·	·	·	·
CC(C)c1ccc(NC(=O)C2CSC3(C)CCC(=O)N23)cc1 (stereo not drawn)	-3	-3	0	1	-91*	3	3	93*	1	96*
Clc1cccc(CSc2ccc(-c3cccnc3)nn2)c1	2	1	7	1	-91*	1	5	97*	14	98*
COc1ccc(CC(=O)O/N=C(\N)c2ccc(OC)cc2)cc1	11	0	2	1	-94*	3	-13	97*	-62	98*
CCc1nnc(NC(=O)CSc2ccc(-c3ccccc3OC)nn2)s1	-3	5	1	-1	-87*	-1	-8	98*	-7	99*
Cc1ccccc1NCCC(=O)Nc1ccc(Cl)cc1	-1	-9	-1	-1	-84*	1	4	97*	-1	97*
Nn1c(SCC(=O)NC2CCCCC2)nnc1-c1ccc(Cl)cc1	-4	2	-3	4	15	-1	·	·	·	·
CCCc1ccc2oc(C(=O)N3CCC(C(N)=O)(N4CCCCC4)CC3)c(C)c2c1	-4	-1	7	-2	7	2	·	·	·	·
Cc1ccc(CN2CC=CCS2(=O)=O)cc1	·	·	-7	1	·	·	·	·	·	·
CC(=Nc1ccccc1)c1sc2ccccc2c1O	20	-3	2	-4	11	5	·	·	·	·
COc1cc(NC(C)=O)ccc1-c1cc2ccccc2oc1=O	12	1	-1	0	33	2	·	·	·	·
Cc1ccc(CCC(=O)Nc2ccccc2F)s1	18	5	6	-2	-89*	7	17	94*	3	96*
C#CCCC(=O)O[C@H]1CCC[C@@]2(C(=O)N(Cc3ccccc3)c3ccccc32)[C@H]1NC(=O)CCc1ccccc1	·	·	-3	·	·	·	·	·	·	·
COc1ccc(-n2cc(-c3ccccc3)[nH]c2=S)cc1	24	0	7	1	-5	1	·	·	·	·
O=C(Nc1ccc(Nc2ccccc2)cc1)c1ccc(Cl)cc1[N+](=O)[O-]	2	·	-2	-1	-86*	0	52	?	21	91*
C=CCNC(=O)CN(C(=O)Cc1cccc(OC(F)(F)F)c1)c1cccc(Br)c1	·	·	0	·	·	·	·	·	·	·
O=C(CCc1ccccc1)Nc1cc(Cl)ccc1O	1	3	2	0	-97*	0	47	100*	46	100*
COc1ccc(C(CC(=O)c2ccc(O)cc2)S(=O)(=O)c2ccc(C)cc2)cc1 (stereo not drawn)	56	3	5	-2	-91*	1	3	96*	-13	97*
CC[C@]1(c2ccc(C)cc2)C(=O)N(C(=O)OC(C)C)N1C(=O)OC(C)C	·	·	-3	·	·	·	·	·	·	·
Cc1cc(NC(=O)CS(=O)c2cn(Cc3cccc(Cl)c3)c3ccccc23)no1 (stereo not drawn)	·	·	-7	1	·	-2	·	·	·	·
CCCCCNC(=O)C(c1cc2ccccc2o1)n1c(=O)c(-c2ccco2)nc2ccccc21 (stereo not drawn)	·	·	3	-1	·	·	·	·	·	·
CCc1nnc(NC(=O)CSc2ccc(-c3cccs3)nn2)s1	2	-6	2	2	-89*	0	-8	97*	11	98*
COC(=O)CSc1nnc(COc2cccc3ccccc23)o1	-2	3	-4	-1	-83*	0	-3	92*	-18	93*
O=C(Nc1ccc2c(c1)OCCO2)C1CC1c1ccccc1 (stereo not drawn)	-8	7	5	-4	-64	0	·	·	·	·
SMILES	HSF1 inhib	HSP90 inh	SMARCA2 act	PG9 Ab binder	AI-2 QS mod	FXN GAA850 act	JMH597 growth rt	BB721 lum counter	BB721 growth	AI-2 QS JMH597
O=S(=O)(Nc1nc2ccccc2nc1NCc1ccco1)c1ccc(Cl)cc1	3	2	1	1	1	0	·	·	·	·
CC(C)CCNC(=O)CN1C(=O)NC(c2ccccc2)(c2ccccc2)C1=O	-8	2	-3	0	-92*	-1	7	90*	8	95*
O=C(/C=C/Sc1ccccc1)c1ccccc1	80	0	8	-1	-92*	5	10	98*	47	98*
O=C(NCc1ccccc1)c1cccc(COc2cc(Cl)ccc2Cl)c1	20	7	2	3	9	5	·	·	·	·
O=C(CN1C(=O)c2ccccc2C1=O)Nc1ccc(S(=O)(=O)N2CCOCC2)cc1	1	-2	-4	-8	-97*	1	5	99*	-9	100*
CC(C)(C)[C@H](NC(=O)c1ccc(N)c(Cl)c1)C(=O)N1CCC[C@H]1C(=O)N[C@H](C#N)CC(=O)O	·	·	-7	0	·	2	·	·	·	·
CSc1cccc(NC(=O)CN2C(=O)c3ccccc3S2(=O)=O)c1	-2	4	2	-3	-86*	-1	27	94*	5	96*
O=C(CN1C(=O)NC2(CCc3ccccc32)C1=O)Nc1cccc(F)c1 (stereo not drawn)	-1	·	-1	-1	-84*	1	-2	92*	16	95*
COc1ccc(CNC(=O)Nc2ccc(C)c(C)c2)cc1	4	3	1	-1	-63	2	·	·	·	·
COC(=O)C1=C(C)N(Cc2ccc(C(F)(F)F)cc2)C(=NCc2ccc(C(F)(F)F)cc2)NC1c1ccccc1C(F)(F)F (stereo not drawn)	·	·	-1	0	·	·	·	·	·	·
Oc1ccc(-n2nnnc2SCc2ccccc2Br)cc1	1	0	·	·	?	0	12	81*	1	87*
CCOc1ccc(/C=C2\NCCc3cc(OCC)c(OCC)cc32)cc1OCC	·	·	-4	·	·	·	·	·	·	·
Cc1cccc(/C(N)=N/OC(=O)c2cccc3ccccc23)c1	23	1	0	-3	-85*	4	62	97*	?	98*
CCCC(=O)NC(=S)Nc1ccccc1F	7	-3	2	-1	-85*	1	21	92*	24	87*
Cc1ccccc1NC(=O)CN1C(=O)CCSc2ccccc21	·	·	-6	·	·	·	·	·	·	·

From PubChem
